Measured values published in ChEMBL document CHEMBL3433997, “St. Jude Leishmania screening dataset” (2016).

Experiments:
Format in all cases: functional
[1] = target: Solute carrier family 2, facilitated glucose transporter member 1 (Homo sapiens) (UniProt P11166); assay: ST_JUDE_LEISH: Cytotoxicity at 2uM final concentration against transgenic Leishmania Mexicana promastigotes LmGLUT1 that are glucose transport deficient and complemented with the human glucose transporter GLUT1. Activity is measured by DNA content using SYBR green in vitro
[2] = target: Hexose transporter 1 (Plasmodium falciparum) (UniProt O97467); assay: ST_JUDE_LEISH: Cytotoxicity at 2uM final concentration against transgenic Leishmania Mexicana promastigotes LmPfHT that are glucose transport deficient and complemented with the Plasmodium falciparum hexose transporter. Activity is measured by DNA content using SYBR green in vitro
[3] = target: Glucose transporter (Leishmania mexicana) (UniProt O61059); assay: ST_JUDE_LEISH: Cytotoxicity at 2uM final concentration against transgenic Leishmania Mexicana promastigotes LmGT2 that are glucose transport deficient and complemented with the L. Mexicana glucose transporter 2. Activity is measured by DNA content using SYBR green in vitro

Chain of Solute carrier family 2, facilitated glucose transporter member 1 (Homo sapiens) (P11166 whole entry): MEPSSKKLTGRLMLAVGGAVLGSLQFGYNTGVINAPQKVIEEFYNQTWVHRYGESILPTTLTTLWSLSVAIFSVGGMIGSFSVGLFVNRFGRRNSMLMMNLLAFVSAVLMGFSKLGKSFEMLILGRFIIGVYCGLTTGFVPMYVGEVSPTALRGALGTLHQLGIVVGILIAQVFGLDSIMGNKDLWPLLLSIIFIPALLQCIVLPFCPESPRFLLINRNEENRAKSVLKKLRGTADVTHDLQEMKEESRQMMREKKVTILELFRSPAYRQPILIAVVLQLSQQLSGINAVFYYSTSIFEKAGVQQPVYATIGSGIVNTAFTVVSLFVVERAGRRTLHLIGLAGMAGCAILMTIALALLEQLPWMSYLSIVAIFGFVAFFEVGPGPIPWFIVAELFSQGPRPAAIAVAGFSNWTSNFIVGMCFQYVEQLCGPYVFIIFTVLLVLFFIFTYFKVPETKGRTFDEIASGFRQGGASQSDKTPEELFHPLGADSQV

Question: How did the inhibition [1] turn out when `CCNc1cc(C(=O)N[C@@H](Cc2ccccc2)[C@H](O)CN[C@@H](C)c2ccccc2)cc(N2CCCC2=O)c1` was run?
Answer: Its inhibition is 1.35%.

Question: What about the inhibition [2] of the same compound?
Answer: Its inhibition is 0.55%.

Question: And the inhibition [3]?
Answer: The inhibition was 1.24%.

Question: What does the source list for `NS(=O)(=O)c1ccc(Nc2nccc(-c3c(-c4cccc(NC(=O)c5c(F)cccc5F)c4)nn4ccccc34)n2)cc1`?
Answer: inhibition [1]: 11.8%; inhibition [2]: 14.8%; inhibition [3]: 8.76%

Question: `CCCCC1(NC(=O)[C@@H](Nc2ccc(C#N)c3ccccc23)C2CCCCC2)CCCCC1` was tested. Which inhibition [1] did it give?
Answer: The inhibition was -1.28%.

Question: What about the inhibition [2] of the same compound?
Answer: Its inhibition is -0.56%.

Question: And the inhibition [3]?
Answer: Its inhibition is -0.93%.

Question: How did the inhibition [1] turn out when `CCCc1cc(OC)c(C[C@H]2c3cc(O)c(Cl)cc3CCN2C)cc1OC` was run?
Answer: The inhibition was 0.24%.

Question: And the inhibition [2]?
Answer: Its inhibition is 1.13%.

Question: What about the inhibition [3] of the same compound?
Answer: Its inhibition is 1.4%.

Question: For `CC(=O)C=C1CC(=O)N(C[C@@H](O)[C@H]2O[C@@H]3OC(C)(C)O[C@@H]3[C@H]2O)c2ccccc2N1`, which inhibition [1] is on record?
Answer: Its inhibition is 2.82%.

Question: And the inhibition [2]?
Answer: Its inhibition is 3.82%.

Question: And the inhibition [3]?
Answer: Its inhibition is 2.35%.

Question: Which inhibition [1] does the source give for `O=C(NCCCCCCNCc1ccc(-c2ccccc2)cc1)Nc1ccc(Cl)c(Cl)c1` here?
Answer: The inhibition was 1.38%.

Question: What about the inhibition [2] of the same compound?
Answer: Its inhibition is 0.96%.

Question: And the inhibition [3]?
Answer: The inhibition was 2.28%.

Question: What does the source list for `COc1cc(Cc2cnc(N)nc2N)cc(OCCCCCC(N)=O)c1OC`?
Answer: inhibition [1]: -0.36%; inhibition [2]: -2.79%; inhibition [3]: 1.17%

Question: For `CC1(C)[C@H]2CC[C@@H](CNc3nc(NCCc4c[nH]cn4)nc(NCc4cc(F)ccc4F)n3)[C@@H]1C2`, which inhibition [1] is on record?
Answer: The inhibition was 4.07%.

Question: And the inhibition [2]?
Answer: The inhibition was 0.62%.

Question: What about the inhibition [3] of the same compound?
Answer: Its inhibition is 1.36%.

Question: How did the inhibition [1] turn out when `O=C(Cn1cc(C(F)(F)F)cc(Cl)c1=O)N1CCN(S(=O)(=O)c2ccc(Cl)cc2)CC1` was run?
Answer: The inhibition was 2.2%.

Question: What about the inhibition [2] of the same compound?
Answer: Its inhibition is 1.76%.

Question: And the inhibition [3]?
Answer: Its inhibition is -0.25%.

Question: `CN(C)Cc1ccc(CNC2CCN(Cc3ccccc3Cl)CC2)cc1` was tested. Which inhibition [1] did it give?
Answer: The inhibition was 18.4%.

Question: What about the inhibition [2] of the same compound?
Answer: The inhibition was 13.8%.

Question: And the inhibition [3]?
Answer: The inhibition was 13.4%.

Question: `N#Cc1ccc(N/C(=N\c2ccc(-c3ccccc3)cc2)NC2CCCc3ccccc32)c(O)c1` (stereo not drawn) was tested. Which inhibition [1] did it give?
Answer: The inhibition was -1.53%.

Question: What about the inhibition [2] of the same compound?
Answer: Its inhibition is 0.81%.

Question: What about the inhibition [3] of the same compound?
Answer: The inhibition was -0.07%.
